This passage reports outcome and AC50 results from PubChem BioAssay (EPA / NIEHS).

Usually AC50 stands for the concentration at which the activity in the assay is half-maximal.

The source made the active and inactive calls. The calls were made as follows: active = hit-call score of the fitted dose curve at least 0.9, where 1 is the maximum; inactive = score below 0.9.

Conditions in all cases: mRNA level, 48 h; actives raise or lower the signal
Read-out in assay [1]: Peroxisomal acyl-coenzyme A oxidase 1 (ACOX1) gene, ACOX1 (gene 51)
Kind of assay: LTEA_HepaRG_ACOX1: Life Technologies and Expression Analysis (LTEA) Assay for Peroxisomal acyl-coenzyme A oxidase 1 (ACOX1) gene using HepaRG (AID 2283467). In outline:
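HepaRG, 48 h chemical exposure, 8-pt half-log series from 100 uM top, 0.5% DMSO vehicle, duplicates. Readout: ACOX1 mRNA by Fluidigm qRT-PCR, housekeeping-normalized; bidirectional fit vs DMSO baseline.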

Read-out in assay [2]: Alkaline Phosphatase, Placental (ALPP) gene, ALPP (gene 250)
Kind of assay: LTEA_HepaRG_ALPP: Life Technologies and Expression Analysis (LTEA) Assay for Alkaline Phosphatase, Placental (ALPP) gene using HepaRG (AID 2283468).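 As to AC50: differentiated human HepaRG liver cells in serum-free induction medium.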 In short, it runs like this: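 Expression of ALPP was quantified by qRT-PCR against three housekeeping genes in human HepaRG cultures treated for 48 h with an eight-point concentration series up to 100 uM. Activity in either direction was fitted relative to 0.5% DMSO.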

Read-out in assay [3]: Bcl-2 (BAD) gene, BAD (gene 572)
Kind of assay: LTEA_HepaRG_BAD: Life Technologies and Expression Analysis (LTEA) Assay for Bcl-2 (BAD) gene using HepaRG (AID 2283469). In short, it runs like this:
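HepaRG, 48 h exposure, 8-pt half-log curve from 100 uM in 0.5% DMSO, duplicates. Readout: TaqMan qRT-PCR for BAD mRNA, housekeeping-normalised (ACTB/GAPDH/POLR2A); gain or loss fitted against DMSO baseline.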

Read-out in assay [4]: Bcl-2 (BAX) gene, BAX (gene 581)
In words: LTEA_HepaRG_BAX: Life Technologies and Expression Analysis (LTEA) Assay for Bcl-2 (BAX) gene using HepaRG (AID 2283470). In short, it runs like this: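 Gene expression measured by Fluidigm qRT-PCR with three housekeeping genes for normalisation. HepaRG cells, plated 48 h beforehand, treated 48 h at up to 100 uM (8-point, half-log) in 0.5% DMSO. Bidirectional fitting versus DMSO.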

Read-out in assay [5]: adenosine kinase (ADK) gene, ADK (gene 132)
In words: LTEA_HepaRG_ADK: Life Technologies and Expression Analysis (LTEA) Assay for adenosine kinase (ADK) gene using HepaRG (AID 2283471). In short, it runs like this:
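Differentiated HepaRG cells dosed 48 h in serum-free induction medium, 0.5% DMSO vehicle, eight half-log concentrations from 100 uM, in duplicate. ADK mRNA by TaqMan qRT-PCR normalised to ACTB, GAPDH, POLR2A; bidirectional fit versus DMSO.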

Read-out in assay [6]: Alpha-fetoprotein (AFP) gene, AFP (gene 174)
In words: LTEA_HepaRG_AFP: Life Technologies and Expression Analysis (LTEA) Assay for Alpha-fetoprotein (AFP) gene using HepaRG (AID 2283472). In short, it runs like this: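 AFP transcript measured by TaqMan qRT-PCR with three housekeeping genes for normalization, after 48 h chemical treatment of HepaRG cells (top 100 uM, half-log steps, 0.5% DMSO). Gain or loss fitted against vehicle.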

Read-out in assay [7]: BCL2L11 (gene 10018)
Kind of assay: LTEA_HepaRG_BCL2L11: Life Technologies and Expression Analysis (LTEA) Assay for Bcl-2 (BCL2L11) gene using HepaRG (AID 2283473). In outline:
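Cells were plated, cultured 48 h, switched to serum-free induction medium, then dosed in duplicate for 48 h at eight half-log concentrations up to 100 uM. Lysates underwent RNA isolation and TaqMan qRT-PCR; gain or loss versus DMSO was fitted.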

Read-out in assay [8]: Apolipoprotein A-V (APOA5) gene, APOA5 (gene 116519)
In words: LTEA_HepaRG_APOA5: Life Technologies and Expression Analysis (LTEA) Assay for Apolipoprotein A-V (APOA5) gene using HepaRG (AID 2283474). In short, it runs like this: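 Human liver HepaRG cells are treated 48 h with test chemicals (100 uM top, half-log dilutions, 0.5% DMSO). APOA5 mRNA induction or loss is measured by qRT-PCR relative to vehicle.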

Read-out in assay [9]: Apoptosis regulator Bcl-2 (Homo sapiens) (UniProt P10415)
In words: LTEA_HepaRG_BCL2: Life Technologies and Expression Analysis (LTEA) Assay for Bcl-2 gene using HepaRG (AID 2283475). In short, it runs like this:
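qRT-PCR of BCL2 transcript, normalized to three housekeeping genes (ACTB, GAPDH, POLR2A), after 48 h chemical exposure of HepaRG cells; concentrations top 100 uM with half-log dilutions, 0.5% DMSO vehicle, duplicates; changes up or down fitted relative to vehicle.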

Read-out in assay [10]: Bcl-2 (BID) gene, BID (gene 637)
Kind of assay: LTEA_HepaRG_BID: Life Technologies and Expression Analysis (LTEA) Assay for Bcl-2 (BID) gene using HepaRG (AID 2283476). In outline: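 Duplicate 48 h treatments of HepaRG cells in serum-free induction medium spanned 100 uM downward in half-log steps, 0.5% DMSO. Transcript change quantified by qRT-PCR against three housekeeping genes, fitted up or down versus DMSO.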

Sequence of Apoptosis regulator Bcl-2 (Homo sapiens) (P10415 whole entry, looked up): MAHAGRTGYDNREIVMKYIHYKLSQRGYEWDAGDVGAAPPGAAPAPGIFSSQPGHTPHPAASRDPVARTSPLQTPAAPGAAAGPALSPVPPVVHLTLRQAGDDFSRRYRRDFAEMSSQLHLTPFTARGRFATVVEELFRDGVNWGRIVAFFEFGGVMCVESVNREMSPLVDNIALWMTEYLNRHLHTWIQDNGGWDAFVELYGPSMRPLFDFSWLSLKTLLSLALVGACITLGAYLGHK

In the case of `CCCCC(CC)C(=O)O` (configuration not stated), the result in [1], in [2], in assay [3], in assay [4], in assay [5] and in assay [6] was inactive. The result in assay [7], in assay [8], in assay [9] and in assay [10] was inactive.
In the case of `CS(=O)(=O)c1ccc([C@@H](CC2CCCC2)C(=O)Nc2cnccn2)cc1Cl`, the compound was classed as inactive in [1], in assay [3], in [5], in [7] and in assay [10]. Also, the AC50 in assay [2] is 81.2 µM (active); in [4], 41.3 µM (active); in assay [6], 69.8 µM (active); in assay [8], 71.2 µM (active); in assay [9], 61.8 µM (active).
For the compound `O=C(CCCN1CCC(O)(c2ccc(Cl)cc2)CC1)c1ccc(F)cc1`, the AC50 in [1] was 67 µM (active); in assay [2], 36 µM (active); in [4] it was 81.1 µM (active); in assay [6], 67.8 µM (active); in assay [9], 81.3 µM (active). The compound was called inactive in [3], in [5], in [7], in [8] and in [10].
In the case of `Cc1[nH]nc2c1N=C(c1ccccc1Cl)c1cc([N+](=O)[O-])ccc1N2`, the concentration at half-maximal activity (AC50) was 20.1 µM (active) in assay [1]; 1.59 µM (active) in [2]; 3.85 µM (active) in [4]; 4.36 µM (active) in [6]; 2.82 µM (active) in [7]; 9.84 µM (active) in assay [8]. Besides, the AC50 in [9] was 8.98 µM (active). The compound was classed as inactive in assay [3] and in [5].
On to `O=C1NS(=O)(=O)c2ccccc21`, for which the compound was classed as inactive in assay [1], in assay [2], in [3], in assay [4], in assay [5] and in [6]. The result in [7], in [8], in assay [9] and in [10] was inactive.
For `O=C(c1ccccc1)c1ccccc1`, the call in [1], in assay [2], in assay [3], in [4], in assay [5] and in assay [6] was inactive. Further, the call in assay [7], in assay [8], in assay [9] and in assay [10] was inactive.
In the case of `OCC(CO)(CBr)CBr`, the compound was classed as inactive in assay [1], in assay [2], in [3], in [4], in [5] and in assay [6]. Besides, the compound was classed as inactive in assay [7], in assay [8] and in [10].
Take `CC(=O)Nc1ccc(O)cc1`: the outcome in assay [1], in assay [2], in assay [3], in assay [4], in assay [5] and in assay [6] was inactive. Besides, the result in [7], in assay [8], in assay [9] and in [10] was inactive.
Take `CCCCCCCCCCCCOS(=O)(=O)O`: the compound was called inactive in assay [1], in assay [2], in assay [3], in [5], in assay [7] and in [8]. For the same compound, in assay [10], the compound was classed as inactive. In addition, the results for the concentration at half-maximal activity (AC50) in [4], in assay [6] and in assay [9] were 50 µM (active), 77.7 µM (active) and 86.9 µM (active), respectively.
For `CCCCc1oc2ccccc2c1C(=O)c1cc(I)c(OCCN(CC)CC)c(I)c1`, the result in [1], in assay [3], in assay [5], in [7] and in assay [10] was inactive. Besides, the half-maximal activity concentration (AC50) in assay [2] is 22.8 µM (active); in assay [4], 65.2 µM (active); in assay [6], 11.9 µM (active); in assay [8] it was 61.6 µM (active); in assay [9], 59.5 µM (active).
As to `CCCCC=O`, the compound was called inactive in assay [1], in assay [2], in assay [3], in assay [4], in assay [5] and in assay [6]. For the same compound, the compound was called inactive in assay [7], in [8], in assay [9] and in [10].
Regarding `CCCCCCCCCCCCCCC`, the outcome in assay [1], in assay [2], in [3], in [4], in [5] and in [6] was inactive. The compound was called inactive in [7], in assay [8], in assay [9] and in [10].
For `CCC(C)c1ccccc1O` (configuration not stated), the compound was called inactive in [1], in assay [2], in [3], in assay [4], in assay [5] and in [6]. The call in [7], in [8], in assay [9] and in [10] was inactive.
As to `CN(Cc1cnc2nc(N)nc(N)c2n1)c1ccc(C(=O)N[C@@H](CCC(=O)O)C(=O)O)cc1`, the compound was called inactive in [2], in [3], in assay [4], in assay [5], in assay [7] and in [8]. Further, the outcome in [9] and in assay [10] was inactive. The AC50 in [6] is 0.231 µM (active).
As to `N=C(N)c1ccc(OCCCCCOc2ccc(C(=N)N)cc2)cc1`, the half-maximal activity concentration (AC50) in assay [1] is 29 µM (active); in [4], 6.28 µM (active); in assay [5], 30.5 µM (active); in assay [6], 7.45 µM (active); in assay [7], 3.64 µM (active); in assay [8] it was 11.4 µM (active). Moreover, the AC50 in assay [9] is 73.6 µM (active); in assay [10] it was 68.3 µM (active). Besides, the result in [2] and in [3] was inactive.
`CN(C)CCOC(c1ccccc1)c1ccccc1`: the outcome in assay [1], in assay [2], in assay [3], in assay [4], in [5] and in [7] was inactive. Moreover, the result in assay [8], in assay [9] and in [10] was inactive. For the same compound, the AC50 in assay [6] is 73.9 µM (active).
